Assay [1] can be described thus: viability loss with induced miR-34 in A549 – imaging, A549 dox-inducible miR-34, nuclei and caspase counts, primary screen (AID 1347080;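 active = compounds whose cell count with miR-34 switched on is under 0.7 times the count with it off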). Particulars: A549 miR-34 inducible, Hoechst nuclei count, 48 h.
The nature of assay [2]: MELAS cybrid and Rieske KO viability enhancers – cell-based, MELAS cybrids, Rieske KO mouse fibroblasts, CellTiter-Glo, primary screen (AID 1508586).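 Note: z relative to plate mean and SD of compound and empty wells.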 The note with it: low glucose. (In ATP-based viability assays light output follows the ATP content of the culture.)
Setting [3] is: stronger effect = lower value, cell number ratio, induced over uninduced.
The mark [4] stands for this setting: measured here: relative caspase fold change +Dox/-Dox.
Where [5] appears, read: measured here: total cells with miR-34 induction, stronger effect = lower value.
Setting [6] is: measured here: total cells without miR-34 induction.
The mark [7] stands for this setting: MELAS cybrid survival, CellTiter-Glo 48 h, stronger effect = higher value.
Where [8] appears, read: Rieske KO mouse fibroblast survival, CellTiter-Glo 72 h.

Activity calls are given as the source filed them.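 Rule for the calls, unless noted: active = mean z-score across replicates of 1.96 or higher in either the MELAS or the Rieske mutant cell line; inactive = the rest.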
Note: test concentration not given here.

For `COC1O[C@H]2O[C@@]3(C)CC[C@H]4[C@@H](C)CC[C@@H]([C@H]1C)[C@@]24OO3` (some centres not stated), the figures for the fold change in assay [1] (setting [3]) and in assay [1] (setting [4]) were 0.86 (inactive) and 1.37, respectively. The cell count was 7410 in assay [1] (setting [5]) and 8620 in assay [1] (setting [6]). In addition, the z-score in assay [2] (setting [7]) was -0.241 (inactive); in assay [2] (setting [8]), 0.578.

As to `CC(C)c1onc(-c2c(Cl)cccc2Cl)c1COc1ccc(C=Cc2cccc(C(=O)O)c2)c(Cl)c1`, the fold change in assay [1] (setting [3]) is 0.901 (inactive); in assay [1] (setting [4]) it was 1.37. In addition, the cell count in assay [1] (setting [5]) was found to be 7080; in assay [1] (setting [6]), 7860. In addition, the z-score in assay [2] (setting [7]) is 0.359 (inactive); in assay [2] (setting [8]), -0.609.

`CC1CCN(CCC2CCCN2S(=O)(=O)c2cccc(O)c2)CC1` (configuration not stated): the values for the fold change in assay [1] (setting [3]) and in assay [1] (setting [4]) were 0.96 (inactive) and 0.546, respectively. Further, the cell count came to 7750 in assay [1] (setting [5]) and 8080 in assay [1] (setting [6]). The z-score is -0.371 (inactive) in assay [2] (setting [7]) and -0.0766 in assay [2] (setting [8]).

Regarding `CC(=CC(=O)Nc1ccccc1C(=O)O)c1ccc2ccccc2c1`, the results for the fold change in assay [1] (setting [3]) and in assay [1] (setting [4]) were 0.983 (inactive) and 1.42, respectively. Further, the cell count was 7300 in assay [1] (setting [5]) and 7430 in assay [1] (setting [6]). The z-score in assay [2] (setting [7]) was -0.436 (inactive); in assay [2] (setting [8]), 0.934.

Regarding `CCc1ccc(C=C2SC(=S)NC2=O)cc1`, the figures for the fold change in assay [1] (setting [3]) and in assay [1] (setting [4]) were 0.911 (inactive) and 0.424, respectively. Moreover, the cell count in assay [1] (setting [5]) was found to be 7750; in assay [1] (setting [6]), 8500. Besides, the z-score in assay [2] (setting [7]) is -0.119 (inactive); in assay [2] (setting [8]), 0.267.

Regarding `O=C(C=Cc1ccc2ccccc2n1)c1ccncc1`, the fold change in assay [1] (setting [3]) is 0.681 (active); in assay [1] (setting [4]), 0.506. The values for the cell count in assay [1] (setting [5]) and in assay [1] (setting [6]) were 2580 and 3790, respectively. For the same molecule, the figures for the z-score in assay [2] (setting [7]) and in assay [2] (setting [8]) were 0.232 (inactive) and 1.5, respectively.

As to `CNc1ncnc2c1ncn2C1OC(CO)C(O)C1O` (configuration not stated), the values for the fold change in assay [1] (setting [3]) and in assay [1] (setting [4]) were 0.908 (inactive) and 0.537, respectively. Also, the cell count is 7310 in assay [1] (setting [5]) and 8050 in assay [1] (setting [6]). The z-score in assay [2] (setting [7]) is -0.0172 (inactive); in assay [2] (setting [8]), -0.235.

Regarding `OC(c1cc(C(F)(F)F)nc2c(C(F)(F)F)cccc12)[C@H]1CCCCN1` (some centres not stated), the fold change in assay [1] (setting [3]) was 0.875 (inactive); in assay [1] (setting [4]), 0.688. Further, the cell count was found to be 5320 in assay [1] (setting [5]) and 6090 in assay [1] (setting [6]). The results for the z-score in assay [2] (setting [7]) and in assay [2] (setting [8]) were 0.101 (inactive) and -0.0437, respectively.

Regarding `C=C1C(=CC=C2CCC[C@@]3(C)[C@H]2CC[C@H]3C(C)C=CC(C)C(C)C)CC(O)CC1O` (some centres not stated), the fold change in assay [1] (setting [3]) is 0.932 (inactive); in assay [1] (setting [4]), 0.78. Further, the cell count was 7360 in assay [1] (setting [5]) and 7890 in assay [1] (setting [6]). Moreover, the z-score is -0.45 (inactive) in assay [2] (setting [7]) and 1.18 in assay [2] (setting [8]).

For `COc1cc(F)c(C(C)C)cc1-c1ccc(C(F)(F)F)cc1CN1C(=O)OC(c2cc(C(F)(F)F)cc(C(F)(F)F)c2)C1C` (configuration not stated), the fold change in assay [1] (setting [3]) was 0.899 (inactive); in assay [1] (setting [4]) it was 0.917. Also, the cell count in assay [1] (setting [5]) was 8290; in assay [1] (setting [6]), 9220. Besides, the z-score was -0.143 (inactive) in assay [2] (setting [7]) and 0.372 in assay [2] (setting [8]).

As to `CCCC(=O)O[C@@]1(C(=O)COC(C)=O)CC[C@H]2[C@@H]3CC(F)C4=CC(=O)C=C[C@]4(C)[C@]3(F)C(O)C[C@@]21C` (some centres not stated), the figures for the fold change in assay [1] (setting [3]) and in assay [1] (setting [4]) were 0.767 (inactive) and 1.77, respectively. The cell count was determined as 5160 in assay [1] (setting [5]) and 6730 in assay [1] (setting [6]). The z-score in assay [2] (setting [7]) is -0.0529 (inactive); in assay [2] (setting [8]), -0.145.

`C[C@]12CC[C@H]3c4ccc(O)cc4CC[C@H]3[C@@H]1CC(O)C2O` (some centres not stated): the fold change was 0.884 (inactive) in assay [1] (setting [3]) and 0.677 in assay [1] (setting [4]). Also, the cell count in assay [1] (setting [5]) came out at 8910; in assay [1] (setting [6]) it was 10100. Moreover, the z-score in assay [2] (setting [7]) was -0.421 (inactive); in assay [2] (setting [8]), -0.251.

For the molecule `CN(C)C(=O)Nc1cccc(-c2ccc(N(C)C)cc2)c1`, the fold change in assay [1] (setting [3]) is 0.935 (inactive); in assay [1] (setting [4]), 0.582. For the same molecule, the cell count is 7650 in assay [1] (setting [5]) and 8180 in assay [1] (setting [6]). For the same molecule, the z-score in assay [2] (setting [7]) is -0.267 (inactive); in assay [2] (setting [8]), -1.04.

Regarding `Cc1nc(C#Cc2ccnc(Cl)c2)c(C)n1-c1ccc(OC(F)(F)F)cc1`, the fold change in assay [1] (setting [3]) was 1.01 (inactive); in assay [1] (setting [4]) it was 0.784. Further, the cell count worked out at 6890 in assay [1] (setting [5]) and 6830 in assay [1] (setting [6]). Besides, the z-score in assay [2] (setting [7]) was -0.149 (inactive); in assay [2] (setting [8]), 0.0252.

Regarding `C[C@]12CCC(=O)C=C1CC[C@@H]1[C@H]2C(O)C[C@@]2(C)[C@H]1CC[C@@]2(O)C(=O)CO` (some centres not stated), the fold change in assay [1] (setting [3]) was 0.923 (inactive); in assay [1] (setting [4]) it was 0.886. For the same molecule, the cell count in assay [1] (setting [5]) is 5230; in assay [1] (setting [6]), 5670. In addition, the z-score in assay [2] (setting [7]) was -0.31 (inactive); in assay [2] (setting [8]), -0.201.

In the case of `CC(=O)OCC(=O)[C@]12N=C(C)O[C@@H]1C[C@H]1[C@@H]3CCC4=CC(=O)C=C[C@]4(C)[C@@H]3C(O)C[C@@]12C` (some centres not stated), the fold change is 0.954 (inactive) in assay [1] (setting [3]) and 1.27 in assay [1] (setting [4]). For the same molecule, the cell count in assay [1] (setting [5]) is 5010; in assay [1] (setting [6]), 5250. For the same molecule, the values for the z-score in assay [2] (setting [7]) and in assay [2] (setting [8]) were -0.0832 (inactive) and -0.272, respectively.

Regarding `CCC(CC)(NC(=O)C(C)C)C(=O)NC(CCCN=C(N)N)C(=O)NC1(C(=O)NC(c2ccc(F)cc2)c2ccc(F)cc2)CCCC1` (configuration not stated), the fold change was 0.936 (inactive) in assay [1] (setting [3]) and 0.709 in assay [1] (setting [4]). Besides, the cell count in assay [1] (setting [5]) is 9110; in assay [1] (setting [6]), 9730. Besides, the z-score in assay [2] (setting [7]) was -0.415 (inactive); in assay [2] (setting [8]), -0.654.

As for `O=C(c1ccccc1)c1ccc2nc(NC(=O)c3csc(C4CCN(c5ncnc6ccsc56)CC4)n3)[nH]c2c1`, the fold change in assay [1] (setting [3]) is 1.1 (inactive); in assay [1] (setting [4]) it was 0.341. In addition, the figures for the cell count in assay [1] (setting [5]) and in assay [1] (setting [6]) were 2690 and 2460, respectively. Also, the values for the z-score in assay [2] (setting [7]) and in assay [2] (setting [8]) were -0.654 (inactive) and -0.043, respectively.

`Cc1ccc(-c2c(-c3nn(C)c4ncnc(N5CCC(N6CCCCC6)C5)c34)cnn2C)cc1` (configuration not stated): the fold change in assay [1] (setting [3]) is 0.989 (inactive); in assay [1] (setting [4]), 0.458. Further, the cell count in assay [1] (setting [5]) was found to be 8040; in assay [1] (setting [6]), 8120. Also, the z-score in assay [2] (setting [7]) was -0.254 (inactive); in assay [2] (setting [8]), -0.0628.

`CC(C)c1c(C(=O)Nc2ccccc2)c(-c2ccccc2)c(-c2ccc(F)cc2)n1CCC(O)CC(O)CC(=O)O` (configuration not stated): the results for the fold change in assay [1] (setting [3]) and in assay [1] (setting [4]) were 1.21 (inactive) and 0.989, respectively. Besides, the results for the cell count in assay [1] (setting [5]) and in assay [1] (setting [6]) were 5220 and 4330, respectively. The z-score in assay [2] (setting [7]) was 0.917 (inactive); in assay [2] (setting [8]), -1.34.

Take `CC(=O)OC1C[C@@H]2CC[C@@H]3[C@@H](CC[C@]4(C)C(OC(C)=O)C([N+]5(C)CCCCC5)C[C@@H]34)[C@@]2(C)CC1[N+]1(C)CCCCC1` (some centres not stated): the fold change in assay [1] (setting [3]) is 0.982 (inactive); in assay [1] (setting [4]) it was 0.749. The results for the cell count in assay [1] (setting [5]) and in assay [1] (setting [6]) were 10400 and 10600, respectively. Moreover, the z-score is -0.344 (inactive) in assay [2] (setting [7]) and 0.747 in assay [2] (setting [8]).

With `CCc1cccc2c3c([nH]c12)[C@](CC)(CC(=O)O)OCC3`, the figures for the fold change in assay [1] (setting [3]) and in assay [1] (setting [4]) were 0.926 (inactive) and 0.786, respectively. In addition, the values for the cell count in assay [1] (setting [5]) and in assay [1] (setting [6]) were 7980 and 8620, respectively. Also, the z-score in assay [2] (setting [7]) was -0.475 (inactive); in assay [2] (setting [8]), -0.00521.

These data come from PubChem BioAssay.
